The text below walks through data of PubChem BioAssay (Tox21).

Unmarked numbers belong to inactive results. Records with an inconclusive call do not appear. The source made the active and inactive calls. Unless noted, the call rests on the fitted dose curve.

The nature of assay [1]: Nuclear factor erythroid 2-related factor 2/antioxidant responsive element (Nrf2/ARE) small molecule agonists: qHTS cell viability counter screen in human keratinocytes (AID 1919968; active means well fitted curve in the direction sought with a large enough effect in the repeat runs; an effect the other way counts as inactive or inconclusive; further: nearly all actives have a fitted effect of over 55% in size). The method in brief:
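Cells of the KeratinoSens line were plated at 1,500 per well and left for 5 h before compound transfer from DMSO stocks. After a 23 h incubation (37 C, 5% CO2), CellTiter-Fluor was added. Signal was taken as fluorescence intensity 1 h later.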

For assay [2], the target named is Gonadotropin-releasing hormone receptor (Homo sapiens) (UniProt P30968). In words: Human gonadotropin-releasing hormone receptor (GnRHR) small molecule agonists, calcium flux assay in GnRHR-HEK293 cells (AID 1920063). Further: nearly all actives have a fitted effect of over 35% in size. The method in brief:
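Compounds dissolved in DMSO are pin-transferred onto dye-loaded GnRHR-HEK293 cells, which were seeded 18 h before at 37 C/5% CO2. Calcium signal is read as fluorescence intensity at 1 s intervals for 3 min.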
(Calcium flux is commonly read through the fluorescence of an indicator in the cells.)

The target of assay [3] is KiSS-1 receptor (Homo sapiens) (UniProt Q969F8). In words: Human kisspeptin (KISS1R) small molecule agonists, calcium flux assay in KISS1R-HEK293 cells (AID 1920064; active means well fitted curve in the direction sought with a large enough effect in the repeat runs; an effect the other way counts as inactive or inconclusive). In short, it runs like this:
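Cell line: HEK293, stable human KISS1R. Dye loading 1 h at 37 C after 18 h culture. Read: kinetic fluorescence, 480/540 nm, 3 min at 1 s intervals.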

Assay [4] is described as follows: G protein-coupled receptor (GPCR) small molecule agonists, calcium flux assay: HEK293 wild type cell line counter screen (AID 1920065). The method in brief:
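Tox21 10K compounds, 15 concentrations each in triplicate, pin-transferred in DMSO onto dye-loaded cells; kinetic read at 480/540 nm for 3 min, 1 s intervals.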

Assay [5] can be described thus: p53 small molecule agonists, cell-based qHTS assay with human liver microsomes (AID 1963577). The method in brief:
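p53RE-bla reporter cells were pre-incubated 5 h at 37 C, then treated with compounds plus human liver microsomes (0.5 mg/mL final) and NADPH (0.5 mg/mL final) for 16 h at 37 C. Beta-lactamase activity was read by LiveBLAzer fluorescence after 2 h at room temperature.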
Background: In qHTS, concentration-response curves come from the screen itself.

Assay [6] in a line: p53 small molecule agonists, cell-based qHTS assay with rat liver microsomes (AID 1963578). In short, it runs like this:
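p53RE-bla cells were exposed to compounds together with rat liver microsomes (0.5 mg/mL final) and NADPH (0.5 mg/mL final) for 16 h at 37 C, then read by LiveBLAzer beta-lactamase fluorescence after 2 h at room temperature.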

The nature of assay [7]: p53 small molecule agonists, cell-based qHTS assay with human liver microsomes: qHTS cell viability counter screen (AID 1963579). Further: nearly all actives have a fitted effect of over 45% in size. In short, it runs like this: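 p53RE-bla cells (4,000/well) were pre-incubated 5 h at 37 C, then given compounds in DMSO plus human liver microsomes (0.5 mg/mL final) and NADPH (0.5 mg/mL final) for 16 h at 37 C. Viability was read by CellTiter-Glo luminescence.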

Assay [8] in a line: p53 small molecule agonists, cell-based qHTS assay: qHTS cell viability counter screen (AID 1963581). Further: nearly all actives have a fitted effect of over 45% in size. In short, it runs like this:
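ATP content measured by luminescence in HCT-116 p53RE-bla cells treated 16 h at 37 C, same wells as the reporter screen.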

Assay [9] in a line: p53 small molecule agonists, cell-based qHTS assay (AID 1963582; active means well fitted activation curve with a large enough effect in the signal ratio in the repeat runs, not every such curve was filed as active; the % refers to the signal ratio). In short, it runs like this: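 16 h compound exposure (37 C) of p53 response element–bla cells, preceded by 5 h recovery at 37 C/5% CO2; read-out via LiveBLAzer B/G FRET substrate, 2 h RT, fluorescence intensity.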
For assay [10], the target named is 5-hydroxytryptamine receptor 2A (Homo sapiens) (UniProt P28223). In words: 5-hydroxytryptamine receptor 2A (HTR2A) small molecule antagonists, cell-based qHTS assay (AID 1963586). Further: nearly all actives have a fitted effect of over 45% in size. In short, it runs like this:
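CHO cells stably expressing human HTR2A were plated for 18 h at 37 C, then loaded with calcium dye for 1 h. Compounds were preincubated 5 min at room temperature before DOI (4 nM solution) was added. Kinetic fluorescence was read for 3 min.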

Assay [11] has as its target Muscarinic acetylcholine receptor M1 (Homo sapiens) (UniProt P11229). In words: Cholinergic receptor muscarinic 1 (CHRM1) small molecule antagonists, cell-based qHTS assay (AID 1963588). Further: nearly all actives have a fitted effect of over 40% in size. The method in brief: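 Compounds were tested at 15 concentrations in three independent runs. Dye-loaded CHRM1-CHO cells were exposed 5 min at room temperature before stimulation by acetylcholine added at 50nM. Intracellular calcium was read kinetically on FDSS for 3 min.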

For assay [12] the target is unchanged. In words: Cholinergic receptor muscarinic 1 (CHRM1) small molecule agonists, cell-based qHTS assay (AID 1963589). Further: nearly all actives have a fitted effect of over 35% in size. In short, it runs like this:
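Homogeneous fluorescence calcium flux, agonist mode. Human M1-expressing CHO cells; compound dosed at 15 concentrations, three independent runs; signal sampled every 1 sec.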

The nature of assay [13]: cAMP Responsive Elements (CRE) small molecule agonists, cell-based qHTS assay (AID 1963590). In short, it runs like this:
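HEK 293T cells stably bearing CRE-bla were plated at 2,000 cells per well and rested 18 h. Compounds, positive controls or DMSO were added for 3 h at 37 C. LiveBLAzer B/G substrate was then loaded for 2 h at room temperature.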

A short description of assay [14]: cAMP Responsive Elements (CRE) small molecule antagonists, cell-based qHTS assay (AID 1963591; active means well fitted inhibition curve with a large enough effect in the signal ratio in the repeat runs, not every such curve was filed as active; the % refers to the signal ratio). The method in brief:
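First, CRE-bla HEK293T cells settled 18 h at 37 C. Next, compound and 0.25 uM final NKH477 were applied for 3 h. Last, LiveBLAzer B/G substrate was loaded for 2 h at room temperature.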

The target in assay [15] is Beta-2 adrenergic receptor (Homo sapiens) (UniProt P07550). In words: Adrenergic beta2 receptor (ADRB2) small molecule antagonists, cell-based qHTS assay (AID 1963592). Further: series mostly up to about 92 µM; nearly all actives have a fitted effect of over 50% in size. In short, it runs like this:
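Assay format: CHO-ADRB2 cells, 18-20hr seeding at 37C/5% CO2, then compound plus 1nM isoproterenol agonist mix for 0.5hr RT. Homogeneous time-resolved fluorescence cAMP detection after 1hr, expressed as 665/615 nm ratio.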

Assay [16] concerns the target D(2) dopamine receptor (Homo sapiens) (UniProt P14416). In words: Dopamine D2 receptor (DRD2) small molecule agonists, cell-based qHTS assay (AID 1963594). Further: nearly all actives have a fitted effect of over 35% in size. Further: potency means the concentration at half of the fitted maximal effect. The method in brief: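 HEK293 cells stably expressing DRD2 were cultured 24 h at 37 C, then given Ro20-1724 (0.1 mM final) and compounds for 10 min at room temperature. NKH477 (200nM) was then added for 30 min. cAMP was read by HTRF.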

A short description of assay [17]: p53 small molecule agonists, cell-based qHTS assay with rat liver microsomes: qHTS cell viability counter screen (AID 1963580). Further: nearly all actives have a fitted effect of over 45% in size. The method in brief: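 Luminescent ATP readout (CellTiter-Glo, 30 min at room temperature) reports viability of p53RE-bla HCT-116 cells after 16 h at 37 C with test compounds under metabolic activation by rat liver microsomes and NADPH at 0.5 mg/mL final each.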

In assay [18] the target is 5-hydroxytryptamine receptor 2A (Homo sapiens) (UniProt P28223). In words: 5-hydroxytryptamine receptor 2A (HTR2A) small molecule agonists, cell-based qHTS assay (AID 1963587). Further: nearly all actives have a fitted effect of over 30% in size. In short, it runs like this:
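HTR2A-CHO cells, plated 18 h at 37 C/5% CO2, dye-loaded 1 h at 37 C; compounds in DMSO added by pin tool (agonist mode). Intracellular calcium flux read as kinetic fluorescence on FDSS over 2 min at 1 s intervals.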

Assay [19] deals with D(2) dopamine receptor (Homo sapiens) (UniProt P14416). In words: Dopamine D2 receptor (DRD2) small molecule antagonists, cell-based qHTS assay (AID 1963595; active means well fitted inhibition curve with a large enough effect in the signal ratio in the repeat runs, with a control signal flat; the % refers to the signal ratio). The method in brief:
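DRD2-HEK293; 0.1 mM Ro20-1724; cpd 10 min RT; NKH477 200 nM + quinpirole 12 nM, 30 min RT; HTRF cAMP (cAMP-d2/anti-cAMP cryptate), 665/620 nm ratio after 1 h.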

Sequence of Gonadotropin-releasing hormone receptor (Homo sapiens) (P30968 whole entry, looked up): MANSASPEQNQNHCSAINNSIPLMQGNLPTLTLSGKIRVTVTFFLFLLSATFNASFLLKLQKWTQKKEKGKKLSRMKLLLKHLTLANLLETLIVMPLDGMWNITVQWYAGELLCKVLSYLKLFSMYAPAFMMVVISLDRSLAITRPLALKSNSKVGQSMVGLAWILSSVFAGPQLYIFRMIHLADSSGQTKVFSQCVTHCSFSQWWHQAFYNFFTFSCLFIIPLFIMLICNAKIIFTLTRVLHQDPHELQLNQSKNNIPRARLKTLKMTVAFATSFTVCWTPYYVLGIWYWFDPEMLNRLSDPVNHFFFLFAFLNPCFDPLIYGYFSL
Sequence of Beta-2 adrenergic receptor (Homo sapiens) (P07550 whole entry, looked up): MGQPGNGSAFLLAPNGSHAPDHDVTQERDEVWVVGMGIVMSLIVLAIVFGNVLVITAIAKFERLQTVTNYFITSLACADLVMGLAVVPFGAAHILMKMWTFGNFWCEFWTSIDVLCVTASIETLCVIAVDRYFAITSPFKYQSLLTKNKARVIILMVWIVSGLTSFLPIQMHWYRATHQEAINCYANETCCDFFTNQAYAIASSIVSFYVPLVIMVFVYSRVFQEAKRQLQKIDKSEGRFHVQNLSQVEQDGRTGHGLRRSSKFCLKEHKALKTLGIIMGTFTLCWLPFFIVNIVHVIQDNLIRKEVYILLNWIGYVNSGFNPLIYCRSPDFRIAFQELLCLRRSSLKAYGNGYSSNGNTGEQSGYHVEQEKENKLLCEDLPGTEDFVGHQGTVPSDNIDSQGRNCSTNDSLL
Sequence of 5-hydroxytryptamine receptor 2A (Homo sapiens) (P28223 whole entry, looked up): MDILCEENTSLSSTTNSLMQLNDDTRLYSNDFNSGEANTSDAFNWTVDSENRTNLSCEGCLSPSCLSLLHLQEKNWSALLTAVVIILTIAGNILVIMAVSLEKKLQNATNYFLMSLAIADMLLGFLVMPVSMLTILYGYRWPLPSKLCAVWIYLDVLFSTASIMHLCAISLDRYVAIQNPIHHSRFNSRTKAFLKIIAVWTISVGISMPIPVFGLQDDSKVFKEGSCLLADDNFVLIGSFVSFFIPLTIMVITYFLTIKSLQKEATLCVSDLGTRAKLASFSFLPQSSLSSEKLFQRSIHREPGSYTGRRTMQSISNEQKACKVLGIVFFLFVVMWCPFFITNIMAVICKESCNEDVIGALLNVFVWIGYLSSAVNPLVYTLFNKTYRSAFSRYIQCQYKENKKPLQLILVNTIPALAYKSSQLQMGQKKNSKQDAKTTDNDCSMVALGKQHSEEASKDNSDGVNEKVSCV
Sequence of D(2) dopamine receptor (Homo sapiens) (P14416 whole entry, looked up): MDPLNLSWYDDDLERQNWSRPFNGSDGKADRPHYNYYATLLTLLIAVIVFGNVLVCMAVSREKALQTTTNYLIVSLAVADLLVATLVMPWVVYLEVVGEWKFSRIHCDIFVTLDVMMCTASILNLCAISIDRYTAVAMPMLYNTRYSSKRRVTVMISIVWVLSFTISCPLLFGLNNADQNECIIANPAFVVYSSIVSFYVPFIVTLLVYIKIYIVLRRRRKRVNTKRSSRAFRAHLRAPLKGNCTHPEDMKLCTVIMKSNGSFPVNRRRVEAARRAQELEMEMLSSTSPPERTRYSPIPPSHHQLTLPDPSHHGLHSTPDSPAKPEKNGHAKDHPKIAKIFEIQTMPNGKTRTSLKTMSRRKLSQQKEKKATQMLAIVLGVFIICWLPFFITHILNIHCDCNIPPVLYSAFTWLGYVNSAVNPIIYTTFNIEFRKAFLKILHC
Sequence of Muscarinic acetylcholine receptor M1 (Homo sapiens) (P11229 whole entry, looked up): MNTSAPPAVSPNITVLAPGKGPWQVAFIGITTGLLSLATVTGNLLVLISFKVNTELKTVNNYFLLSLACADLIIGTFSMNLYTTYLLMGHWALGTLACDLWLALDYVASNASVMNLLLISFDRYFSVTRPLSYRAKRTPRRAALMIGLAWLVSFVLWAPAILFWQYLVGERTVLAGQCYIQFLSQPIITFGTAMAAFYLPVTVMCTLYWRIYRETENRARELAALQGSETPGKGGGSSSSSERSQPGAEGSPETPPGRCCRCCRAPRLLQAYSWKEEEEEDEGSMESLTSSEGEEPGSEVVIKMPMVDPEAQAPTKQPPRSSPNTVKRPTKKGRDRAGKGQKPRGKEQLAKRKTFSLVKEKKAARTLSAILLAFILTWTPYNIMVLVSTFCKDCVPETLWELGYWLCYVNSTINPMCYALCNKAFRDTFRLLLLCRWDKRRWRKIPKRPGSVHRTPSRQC
Sequence of KiSS-1 receptor (Homo sapiens) (Q969F8 whole entry, looked up): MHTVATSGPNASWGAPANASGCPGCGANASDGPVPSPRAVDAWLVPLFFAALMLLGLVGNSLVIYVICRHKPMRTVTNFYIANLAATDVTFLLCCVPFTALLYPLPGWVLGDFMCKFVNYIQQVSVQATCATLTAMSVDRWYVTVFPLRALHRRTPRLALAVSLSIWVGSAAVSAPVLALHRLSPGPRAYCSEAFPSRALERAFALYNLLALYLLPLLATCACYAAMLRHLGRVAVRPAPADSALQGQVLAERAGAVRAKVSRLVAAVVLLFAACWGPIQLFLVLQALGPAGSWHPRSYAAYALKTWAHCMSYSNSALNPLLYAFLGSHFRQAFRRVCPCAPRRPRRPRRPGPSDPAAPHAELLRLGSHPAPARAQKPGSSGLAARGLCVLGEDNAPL

Consider `CCC[N+](CCC)(CCC)CCC`, for which the Potency result in assay [1], in assay [2], in assay [3], in assay [4], in [5] and in assay [6] was “inactive” in each case. The Potency result in assay [7], in [8], in assay [9], in assay [10], in assay [11] and in [12] was “inactive” each time. Besides, the Potency entry in assay [13], in assay [14], in [15] and in assay [16] was “inactive” each time.
As to `N#CC(C#N)=Cc1ccc(O)c(O)c1`, the Potency result in assay [1], in [2], in [3], in assay [4], in [5] and in assay [6] was “inactive” throughout. For the same molecule, the Potency result in assay [7], in assay [17], in assay [8], in [9], in assay [15] and in assay [16] was “inactive” throughout.
Turning to `Cn1[nH]nnc1=S`, the Potency result in [1], in assay [2], in [3], in assay [4], in assay [5] and in assay [6] was “inactive” in each case. In addition, the Potency entry in assay [17], in assay [8], in [10], in [18], in [11] and in assay [12] was “inactive” throughout. The Potency entry in assay [13], in assay [14], in [16] and in assay [19] was “inactive” in each case.
As to `COC(N)=O`, the Potency result in assay [1], in [2], in assay [3], in assay [4], in assay [5] and in assay [6] was “inactive” in each case. The Potency entry in assay [17], in assay [8], in assay [9], in [10], in [18] and in assay [11] was “inactive” in each case. The Potency entry in assay [12], in assay [15] and in assay [16] was “inactive” in each case.
Take `CSCCCN=C=S`: the Potency result in assay [1], in assay [2], in assay [3], in assay [4], in assay [5] and in assay [6] was “inactive” each time. The Potency entry in assay [7], in assay [8], in [9], in [10], in [18] and in [11] was “inactive” each time. Moreover, the Potency result in [12], in assay [13], in assay [14], in assay [15] and in assay [19] was “inactive” each time.
`N=C(N)[Se]`: the Potency result in assay [1], in assay [2], in assay [3], in assay [4], in assay [5] and in assay [6] was “inactive” throughout. The Potency entry in assay [7], in assay [17], in [8], in [10], in [11] and in assay [12] was “inactive” throughout. For the same molecule, the Potency entry in assay [13], in assay [14], in assay [15], in assay [16] and in assay [19] was “inactive” throughout.
Regarding `O=C(O)c1ccc2[nH]cc(CCCCN3CC=C(c4ccccc4)CC3)c2c1`, the Potency result in [1], in [2], in [3], in [4], in assay [5] and in [6] was “inactive” throughout. In addition, the Potency entry in [7], in [17], in assay [8], in assay [9], in assay [18] and in assay [11] was “inactive” each time. Besides, the Potency entry in assay [12] and in assay [15] was “inactive” throughout. The Potency in assay [16] was 8.4 nM (active).
As for `ClC(Cl)(Cl)Cl`, the Potency result in assay [1], in assay [2], in assay [3], in assay [4], in assay [5] and in [6] was “inactive” each time. In addition, the Potency result in assay [7], in assay [17], in assay [8], in assay [13], in [14] and in [15] was “inactive” throughout. The Potency result in assay [16] and in assay [19] was “inactive” each time.
